# Screening data from PubChem.
# This is a sample that favours compounds with a hit; in the whole collection about 21% have one here.
# Pf growth 96h = Primary qHTS for delayed death inhibitors of the malarial parasite plastid, 96 hour incubation | P. falciparum luciferase reporter growth, 96 h | Potency, µM (highest dose often 28.7 µM), for the others: top-dose activity change, negative = inhibition, usual class: inhibitors | 6.9% of 320,000 active; note: potency is the fitted concentration of half-maximal effect; % is set by controls: 0 for no effect and ±100 for the full control effect
#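 Readout is luminescence from an integrated firefly luciferase in P. falciparum. Red cells, 2% hematocrit and 0.05% parasitemia final, were cultured with compound through two parasite generations (96 hours) at 37 C, 5% CO2.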
# Shiga inhibitor = A qHTS for Small Molecule Inhibitors of Shiga Toxin; Vero cells, Shiga toxin protein synthesis inhibition reporter; inhibition, % at 38.7 µM; 9.2% of 290,000 active; AID 2315, 2010; in the data active = inhibition mostly above about 28%, no sharp cut-off; inactive = mostly below about 43%; note: 0% is about no effect
# AMA1 RON2 block = qHTS for Inhibitors of AMA1-RON; Towards Development of Antimalarial Drug Lead: Primary Screen; Plasmodium falciparum AMA1 (3D7) - RON2 peptide interaction; AlphaScreen AMA1-biotinylated RON2 peptide binding; Potency, µM (doses to about 58.2 µM), for the others: top-dose activity change, negative = inhibition, most hits filed as inhibitors; 0.2% of 360,000 active; AID 720542, 2013;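 note: potency is the fitted concentration of half-maximal effect; 0% = vehicle wells and -100% = peptide control; nearly all actives have a fitted effect of over 45% in size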
#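 AMA1 (3D7) with his tag at 25 nM final met compounds first, then biotinylated RON2 peptide at 25 nM; detection used donor plus acceptor beads, 10 µg/mL apiece, read by AlphaScreen after 30 min at room temperature.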
# CHX counter = Cycloheximide Counterscreen for Small Molecule Inhibitors of Shiga Toxin; cell reporter, cycloheximide protein synthesis inhibition counterscreen; 12% of 300,000 active; max response, %; in the data active = max response mostly above about 13%, no sharp cut-off; inactive = mostly below about 14%; note: read at 38.3 µM for the half of the compounds with a filed dose; 0% is about no effect
# Pf growth 48h = Primary qHTS for delayed death inhibitors of the malarial parasite plastid, 48 hour incubation | P. falciparum luciferase growth in erythrocytes, 48 h | Potency, µM (series often up to 28.7 µM), for the others: at the highest dose activity change, negative = inhibition, most hits filed as inhibitors | 5.9% of 310,000 active | AID 504832, 2011; note: potency is the fitted concentration of half-maximal effect; % is set by controls: 0 for no effect and ±100 for the full control effect
#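 Parasite viability was followed by luminescence of a genomically integrated firefly luciferase. Cultures held 0.1% parasitemia at 2% hematocrit (final), incubated under 5% CO2 at 37 C.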
# HCV inhibitor = qHTS Assay for Inhibitors of Hepatitis C Virus (HCV); Huh7.5.1 HCVcc-Cre infection, luciferase reporter, 44 h; Potency, µM (titrated, usually from 41.8 µM), without a hit: at the highest dose activity change, negative = inhibition, actives largely listed as inhibitors; 3.4% of 340,000 active; note: potency is the fitted concentration of half-maximal effect; % is set by controls: 0 for no effect and ±100 for the full control effect
#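 Antiviral activity was scored by luciferase reporter output from cells infected with HCVcc-Cre (~0.5 moi) in presence of compound, 44 h infection period, cells seeded 1,000/well 4 h prior.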
# * hit, by the source's call; ? = inconclusive; . = no result shown; + = active, no number; ! = a repeat was not active; [ ] = dose if it differs, or a comment. Unless noted, calls come from the whole dose curve; as a rule, active = well fitted curve in the direction sought with a large enough effect; inconclusive = small, poorly fitted or top-dose-only effect, or another doubt; inactive = no such curve, though single readings can be large; an effect the other way counts as inactive or inconclusive.
SMILES,Pf growth 96h,Shiga inhibitor,AMA1 RON2 block,CHX counter,Pf growth 48h,HCV inhibitor
CC(C)NC(=O)NC1C2CC3CC(C2)CC1C3 (centres undefined),10µM*,-1,2%,1,?,20%
CCCn1cnnc1CNC(=O)C1CCC(=O)N(CCc2cccc(F)c2)C1 (centres undefined),?,-5,-2%,-1,42%,-2%
CC(=O)Nc1ccc(S(=O)(=O)N(C)CC(=O)Nc2nc3ccccc3[nH]2)cc1,-23%,.,59%,.,?,15%
CCOC(=O)/C=C(/C)N1N=C(c2ccc(OC)cc2)CC1c1cccc([N+](=O)[O-])c1 (centres undefined),?,113*,43%,46*,?,2%
CC(C)(C)c1cc(CCC(=O)NCc2ccccn2)cc(C(C)(C)C)c1O,12µM*,35,-1%,2,?,.
CCOc1ccccc1NC(=O)Nc1ccsc1C(=O)OC,?,36*,-9%,22*,105%,-13%
CCN1CCN(CCCNC(=O)c2ccc(NC(=O)C3=C(C)OCCS3)cc2)CC1,?,-4,0%,-8,12%,2%
COc1ccc(C(=O)c2c(C(F)(F)F)oc3c2C(=O)c2ccccc2C3=O)cc1,.,-13,?,11,0.1µM*,1.6µM*
NC(=O)[C@H]1CC2(CC(c3cccc(NC(=O)[C@H]4CCC(=O)N4)c3)=NO2)CN1C(=O)c1cc([N+](=O)[O-])cc([N+](=O)[O-])c1 (some centres undefined),42%,-4,-4%,-5,33%,-17%
Cc1noc(C)c1NC(=O)Nc1ccc2c(c1)C(=O)N([C@@H](C)CO)C[C@@H](C)[C@@H](CN(C)Cc1ccc3c(c1)OCO3)O2,.,.,2%,.,.,0%
O=C1c2ccccc2C(=O)c2c1ccc(C(=O)N1CCCCC1)c2NCCO,15%,-13,-5%,-4,-4%,8%
CC(=O)[C@]1(O)Cc2c(O)c3c(c(O)c2[C@@H](O[C@H]2C[C@H](N)[C@H](O)[C@H](C)O2)C1)C(=O)c1c(O)cccc1C3=O,1.5µM*,-2,.,-4,2.4µM*,.
O=c1cc(CO)occ1O,-4%,.,.,.,-2%,.
Cc1ccc2c(c1)C1CN(C)CCC1N2S(=O)(=O)c1ccccc1 (centres undefined),?,-3,-4%,-1,?,-2%
CCN1CCN(Cc2ccc(NC(=O)Nc3ccccc3)cc2)CC1,-11%,+,0%,46*,-23%,-1%
COc1ccc(OCC2CCNCC2)cc1,2%,39*,71%,33*,132%,3%
CCN1CC(O)=C(c2nc3ccccc3s2)C1=N,.,27,-2%,24*,45%,?
O=[N+]([O-])c1ccccc1OCCCOc1cccc2cccnc12,-25%,.,12%,29*,28%,-11%
C[C@H](CO)N1C[C@H](C)[C@@H](CN(C)S(=O)(=O)c2ccc(F)cc2)Oc2c(NS(=O)(=O)c3ccc(F)cc3)cccc2C1=O,.,.,-3%,.,.,-8%
O=c1ccc(-c2ccc(S(=O)(=O)N3CCN(c4cccc(Cl)c4)CC3)o2)n[nH]1,?,-5,0%,-10,6%,29%
CN(CC(=O)NCCCc1ccccc1)Cc1ccc(Br)cc1,31%,-3,?,-4,19%,4%
CCn1cc([N+](=O)[O-])nc1C,16%,15,29%,-1,-2%,11%
COc1ccc(Nc2nccc(OC)c2C#N)cc1,32%,-7,0%,-7,10%,3%
COc1cccc2c1C(=O)c1c(O)c3c(c(O)c1C2=O)C[C@](O)(C(=O)CO)C[C@@H]3O[C@H]1C[C@H](N)[C@@H](O)[C@H](C)O1,-10%,.,.,.,-10%,.
CCCCCCCCCCCCCC[C@@H](O)[C@@H](O)[C@H](CO)NC(C)=O,.,-6,.,-2,.,.
SMILES,Pf growth 96h,Shiga inhibitor,AMA1 RON2 block,CHX counter,Pf growth 48h,HCV inhibitor
CC(=O)N/N=C(\C)CC(=O)NC(C)(C)C,3.7µM*,-9,14%,-3,26%,9%
O=C(Nc1ccccc1)Nc1ccc2ncoc2c1,58%,64*,-12%,42*,55%,11%
COCCn1nnnc1C(C(C)C)N(Cc1cccnc1)Cc1ccccc1Cl (centres undefined),0%,-2,3%,-1,10µM*,?
O=C(N/N=C\c1cn(-c2ccccc2)nc1-c1ccccc1)c1ccc(Br)o1,4.1µM*,80*,-6%,14*,9.3µM*,4µM*
Cn1cc[n+](C)c1P(=S)(c1ccccc1)c1ccccc1,?,-15,6%,8,?,8%
CCC(C)(C(=O)NC1CCCC1)N(Cc1cccs1)C(=O)c1ccccn1 (centres undefined),2.9µM*,-15,1%,10,9%,?
CN(C)C(=O)Oc1ccc2ccccc2c1Cl,115%,29,6%,30*,.,2%
COC(=O)C1=C(c2ccc(F)cc2OCc2ccccc2)C[C@@H]2CC[C@H]1N2C(=O)N1CCOCC1,?,.,-2%,.,6.6µM*,-26%
Cn1c(=O)c2c(nc(N3CCc4ccccc4C3)n2Cc2ccccc2F)n(C)c1=O,-22%,1,12%,-3,13µM*,?
CCC(Sc1nc2n[nH]c(C)c2c(=N)n1-c1cccc(Cl)c1)C(=O)NCCOC (centres undefined),0%,-6,8%,-4,?,-27%
COc1ccc(NC(=O)CN2CCCC(C)C2)c([N+](=O)[O-])c1 (centres undefined),103%,32*,?,17*,-13%,?
Cc1cc(C=O)c(C)n1-c1ccc2c(c1)OCO2,3.7µM*,-3,-11%,1,0%,13%
O=C(Nc1cc(Sc2ccccn2)cc([N+](=O)[O-])c1)c1cccc(Cl)c1,20%,8,-3%[11.6 µM],9,9.3µM*,8.9µM*
CCC(C(=O)NC1CCCC1)N(C(=O)Cn1nnc(-c2ccc(C)o2)n1)C(C)(C)C (centres undefined),2.3µM*,-8,-1%,1,?,5%
CC(C)CC(=O)Nc1ccc(Nc2ccccc2)cc1,18%,36*,-17%,31,29%,2.8µM*
Cc1ccc(-c2nc3c(Cl)cc(C(F)(F)F)cn3c2Cc2ccccc2)cc1,.,.,19%,.,.,.
O=C(c1ccc(Cl)c(S(=O)(=O)N2CCOCC2)c1)N1CCCCCC1,8%,-5,11%,-7,5%,13%
COP(=O)(OC)c1ccc(NCc2cc(O)ccc2O)cc1,.,.,-24%,.,.,4%
Cc1ccc(-n2c(C)cc(C(=O)COc3c(CO)cc(F)cc3CO)c2C)cc1C,9.3µM*,-9,-10%,-2,?,?
